Screening data: PubChem BioAssay, several laboratories
Mtb bLac sens – beta-lactam sensitization of Mtb H37Rv, H37Rv; M. tuberculosis H37Rv growth with meropenem, percent inhibition; inhibition, % at 25 µM; 0.27% of 330,000 active; call rule not given here;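 note: growth measured after seven days incubation then overnight dye step; 0% = bacteria only wells and 100% = bacteria with antibiotic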
FBA Mtb inh – Mtb FBA enzyme inhibitors, primary screen, biochemical, fluorescence, strain H37Rv; purified M. tuberculosis FBA, fluorescence read-out; inhibition, % at 1 µM; 2.3% of 360,000 active; in the data active = inhibition above about 27%;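 note: 0% = vehicle and 100% = reference inhibitor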
Target sequence (P9WQA3 whole entry, looked up): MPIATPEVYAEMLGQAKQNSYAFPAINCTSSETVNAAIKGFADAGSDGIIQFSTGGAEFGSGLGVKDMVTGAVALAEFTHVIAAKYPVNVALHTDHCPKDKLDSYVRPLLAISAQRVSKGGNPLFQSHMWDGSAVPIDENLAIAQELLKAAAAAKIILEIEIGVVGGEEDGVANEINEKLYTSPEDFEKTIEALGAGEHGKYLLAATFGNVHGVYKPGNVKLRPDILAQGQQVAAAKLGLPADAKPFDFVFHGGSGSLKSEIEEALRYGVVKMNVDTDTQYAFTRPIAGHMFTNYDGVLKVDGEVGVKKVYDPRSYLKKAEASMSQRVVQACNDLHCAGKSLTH
MazEF act – activators of E. coli MazEF toxin-antitoxin RNase, primary screen, biochemical, fluorescence, uHTS. FAM/BHQ RNA-DNA oligo cleavage fluorescence, 5 h. 0.32% of 350,000 active. activation, % at 20 µM. Endoribonuclease toxin MazF (Escherichia coli (strain K12)), P0AE70; in the data active = activation above about 50%
GDH-TPI inh – GDH-TPI coupling enzyme inhibitors, primary screen, artefact control for M. tuberculosis FBA inhibitor project, biochemical, absorbance, full deck | 1.2% of 360,000 active | GDH-TPI coupled enzyme counterscreen, NADH absorbance | AID 588335, 2011 | inhibition, % at 4.8 µM;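 note: 0% = DMSO wells and 100% = wells lacking the enzyme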
CCHF vOTU inh – CCHFV vOTU protease inhibitors, primary screen, biochemical, Pep-AMC substrate, fluorescence; 0.55% of 370,000 active; Crimean-Congo hemorrhagic fever virus L polyprotein viral ovarian tumor (vOTU) protease …; inhibition, % at 11.5 µM; AID 651958, 2012; note: 0% = vehicle wells with enzyme and 100% = no enzyme wells
Numbers without * were called inactive; . = no result given; + = active, no number. Sampled rows, rich in hits. Any-hit rate of the full collection: about 4%. Cut-off read from the data, not from the text of the source, unless noted: active = inhibition above about 30%; inactive = the rest.

SMILES	Mtb bLac sens	FBA Mtb inh	MazEF act	GDH-TPI inh	CCHF vOTU inh
CN1OC[C@@H]2CN3C(=Nc4cc(C(F)(F)F)cc(C(F)(F)F)c4)Sc4ccccc4[C@@H]3C[C@@H]21	.	.	.	.	8
O=C(NN1C(=O)c2ccccc2NC1c1ccco1)c1ccccc1 (centres undefined)	8	7	3	10	-8
COc1ccc(-c2nsc(C(=O)N(c3ccc(F)cc3)C(C(=O)NC3CCCC3)c3ccc(OC)cc3)c2N)cc1 (centres undefined)	11	-1	-4	31*	-3
CN(C)c1ccc(/C=N/NC(=S)NCc2ccccc2)cc1	0	24	2	32*	-14
Cc1cc(O)c(-c2cc(C(=O)Nc3sc4c(c3C(=O)NCc3ccco3)CCC4)[nH]n2)cc1C	-11	2	-30	34*	-3
CC(=O)NC(NC(C)=O)c1ccc(N(C)C)cc1	6	-2	2	47*	9
CC(=Cc1ccccc1)C=C1SC(=S)N(CCCC(=O)Nc2ccc(C(=O)O)c(O)c2)C1=O	.	-4	.	31*	20
COc1ccc(-c2noc(C3CCCN(C(=O)NC4CCC(C)CC4)C3)n2)cc1 (centres undefined)	.	.	.	.	5
Cc1cc(C)cc(Nc2ccc(C(=O)O)cc2N)c1	9	118*	4	-3	-148
COc1ccc(CCNC(=O)c2cc3c(=O)n4ccccc4nc3n(C3CCCCC3)c2=N)cc1	91	16	-28	0	-9
COc1cc(/C=C2/CC/C(=C/c3ccc(O)c(OC)c3)C2=O)ccc1O	58	-9	14	39*	21
CCOc1ccc(-c2cc(NC(=O)c3c(F)cccc3F)c(C(=O)O)s2)cc1	15	0	-22	32*	24
COc1ccc(/C(C)=N/NC(=O)c2ccc(N(C)C)cc2)cc1	6	0	4	35*	11
O=C1C(Cl)=C(NCCc2ccccc2)C(=O)N1CCc1ccccc1	-5	4	70*	-1	1
COc1ccc(C(=O)Nc2cccc(/C=C/c3nc4ccccc4c(=O)[nH]3)c2)cc1	0	1	7	39*	-8
CCCCCCCCN1C(=O)[C@@H](CC(=O)NCCCC)C[C@@]2(C(=O)OC)C1=C[C@H](COCc1ccccc1)O[C@@H]2C	.	.	.	.	29
c1ccc2c(c1)N=C(N1CCN(Cc3ccc4c(c3)OCO4)CC1)c1ccccc1S2	.	.	.	.	-1
COc1cccc(Cn2cc(COC(=O)N(C)Cc3ccccc3)nn2)c1	.	.	.	.	-10
COCCCNC(=O)CSc1nc2ccccc2c(=O)n1CCc1ccc(S(N)(=O)=O)cc1	0	32*	0	0	10
Cc1ccc(/C=N/NC(=O)C(O)c2ccccc2)o1 (centres undefined)	0	4	9	31*	-9
COc1ccc2[nH]c3c(c2c1)CCN[C@]31C(=O)N(Cc2cn(Cc3ccccc3)nn2)c2ccccc21	.	.	.	.	18
O=C(/C=C/c1cccc(Br)c1)c1ccc2c(c1)OCO2	86	2	-1	9	-1
O=C1c2ccccc2NC(c2ccc(O)c(O)c2)N1c1ccccc1Cl (centres undefined)	0	6	-8	41*	-12
COc1ccc(CSc2nc(C)[nH]c2[N+](=O)[O-])cc1[N+](=O)[O-]	0	-10	6	42*	-11
COc1cccc(/C=N/NC(=O)c2ccc(=O)n(C)c2)c1OC	2	4	-1	9	1
SMILES	Mtb bLac sens	FBA Mtb inh	MazEF act	GDH-TPI inh	CCHF vOTU inh
COCCNC(=O)/C(C#N)=C/c1c(N2CCN(c3ccccc3)CC2)nc2c(C)cccn2c1=O	-3	25	10	7	-86
CCc1cc2c(nc1CC)CCCN2Cc1ccccc1C(F)(F)F	.	.	.	.	17
Cc1nc(N/N=C/c2ccc(O)cc2O)cc(N2CCOCC2)n1	6	-1	6	64*	-1
CC1CCc2c(N3CCC(O)CC3)c(F)cc3c(=O)c(C(=O)O)cn1c23 (centres undefined)	-6	7	5	31	-1
CC(=O)Nc1cccc(-c2cc(C)c3cc4c(cc3n2)OCO4)c1	.	14	8	32*	-8
O=C(CSc1ncccc1-c1nc2ccccc2[nH]1)NCc1ccco1	-5	21	-10	2	-17
C=CCn1c(O)c(C=NCCN2CCOCC2)c(=O)[nH]c1=S	2	-3	6	48*	0
O=C(Nc1nc2ccc(S(=O)(=O)N3CCCCC3)cc2s1)c1ccncc1	-1	0	-3	27	17
COC1(OC)N=C(N)C2(C#N)C(c3cccc(Oc4ccccc4)c3)C12C#N (centres undefined)	-12	-4	-7	1	-14
